# Compounds with a hit are over-represented: about 6.3% of the library has one in this group of screens.
# TGFb inhibitor: blocks TGF-b signaling; HepG2 CAGA-GFP TGF-b/SMAD3 reporter, GFP fluorescence, 18 h; TGF-beta stimulated, 500 pg/mL final; Potency, µM (doses to about 46.1 µM), inactives show at the highest dose activity, negative = inhibition, usual class: inhibitors; 1.2% of 410,000 active; AID 588855; note: % is set by controls: 0 for no effect and ±100 for the full control effect; nearly all actives have a fitted effect of over 65% in size
#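 Per well, imaged GFP fluorescence of HEPG2 CAGA-GFP cells gives the signal; cells get compound, then TGF-beta (500 pg/mL final), 18 h at 37 degrees C; %Activity versus -TGF-beta and +DMSO controls.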
# VP16 counter: Gal4-VP16 reporter inhibition counter-screen | Potency, µM (top dose mostly 53.6 µM), inactives show at the top dose activity, negative = inhibition, most hits filed as inhibitors | 3.5% of 310,000 active | Drosophila S2 Gal4-VP16 UAS-luciferase, luminescence, 20 h | AID 2546;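 note: Gal4-VP16 expression switched on by copper sulfate through the metallothionein promoter; % is set by controls: 0 for no effect and ±100 for the full control effect; nearly all actives have a fitted effect of over 50% in size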
# RORgamma inh: inhibitors of mouse ROR gamma transcriptional activity; Potency, µM (highest dose often 53.6 µM), for the others: at the highest dose activity change, negative = inhibition, actives largely listed as inhibitors; Drosophila S2 Gal4-RORgamma UAS-luciferase reporter, 20 h; 5.4% of 310,000 active; AID 2551; P51450; note: % is set by controls: 0 for no effect and ±100 for the full control effect; nearly all actives have a fitted effect of over 60% in size
# Target sequence (P51450 whole entry, looked up, the tested form may be a part): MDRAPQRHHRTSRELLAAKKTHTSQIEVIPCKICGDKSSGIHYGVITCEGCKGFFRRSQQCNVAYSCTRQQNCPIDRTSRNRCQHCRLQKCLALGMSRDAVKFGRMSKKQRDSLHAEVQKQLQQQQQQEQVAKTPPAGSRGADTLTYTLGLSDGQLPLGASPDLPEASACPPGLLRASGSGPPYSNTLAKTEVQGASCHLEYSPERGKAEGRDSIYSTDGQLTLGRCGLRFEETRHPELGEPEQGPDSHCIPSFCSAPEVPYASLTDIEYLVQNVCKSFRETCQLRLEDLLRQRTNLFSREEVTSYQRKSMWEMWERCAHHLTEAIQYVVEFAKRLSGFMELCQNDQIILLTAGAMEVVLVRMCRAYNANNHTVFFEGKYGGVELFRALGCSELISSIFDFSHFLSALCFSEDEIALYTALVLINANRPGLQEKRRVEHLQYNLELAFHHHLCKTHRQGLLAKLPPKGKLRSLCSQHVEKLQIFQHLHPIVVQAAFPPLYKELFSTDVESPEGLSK
#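 Stably transfected Drosophila Schneider cells are the test system, with ROR gamma fused to Gal4 and luciferase under UAS control; luminescence is read after 20 hr of 700 uM copper sulfate induction at ambient temperature.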
# ATXN2 expr inh: reduces ATXN2 reporter expression in HEK-293 cells | HEK-293 ATXN2-luciferase reporter, luminescence, 24 h | Potency, µM (top dose mostly 57 µM), for inactives: at the top dose activity change, negative = inhibition, hits mostly inhibitors | 0.72% of 360,000 active | AID 1745845; note: % is set by controls: 0 for no effect and ±100 for the full control effect; nearly all actives have a fitted effect of over 55% in size
#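 qHTS (up to 57 uM final) was run with 24 h compound exposure of reporter cells at 37 °C. Each well was multiplexed: SteadyGlo luminescence measured ATXN2-luciferase expression after a fluorogenic Gly-Phe-AFC viability readout (25 uM final).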
# HepG2 tox: kills HepG2 cells in TGF-b inhibitor counter-screen | Potency, µM (doses to about 46.1 µM), without a hit: top-dose activity change, negative = cytotoxicity, actives largely listed as cytotoxic | HepG2 CAGA-GFP viability, ATP luminescence, 18 h | 0.76% of 410,000 active | AID 588856
#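 HepG2 CAGA-GFP cells (1000/well, DMEM with 1% FBS) received compound, then TGF-beta at 500 pg/mL final, and were incubated 18 hours at 37 degrees C. Viability was read by CellTiter-Glo luminescence. Media-only wells were set as complete cell-killing and DMSO as no toxicity.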
# S2 tox: reduces viability in counter-screen for ATXN expression inhibitors. AID 651635. 0.49% of 400,000 active. Potency, µM (titrated, usually from 56.7 µM), most hits filed as cytotoxic. S2 cells (HEK-293 line with an ATXN2-luciferase reporter) viability, CellTiter-Fluor protease fluorescence, 24 h; note: nearly all actives have a fitted effect of over 40% in size
# * = called active by the depositor; i = inactive; u = inconclusive; x = not tested or not shown; ! = a repeat was not active. Calls come from the whole dose curve; as a rule, active = well fitted curve in the direction sought with a large enough effect; inconclusive = small, poorly fitted or top-dose-only effect, or another doubt; inactive = no such curve, though single readings can be large; an effect the other way counts as inactive or inconclusive. Potency is the fitted concentration of half-maximal effect.
SMILES,TGFb inhibitor,VP16 counter,RORgamma inh,ATXN2 expr inh,HepG2 tox,S2 tox
COC(=O)c1cnc(Nc2nc(C(N)c3ccccc3Cl)cs2)nc1C(F)(F)F (configuration not stated),18µM*,x,x,u,-87%,25µM*
c1ccc(-c2ccc(-c3nc(-c4ccccn4)no3)cc2)cc1,-6%,1.4µM*,2.5µM*,u,7.1µM*,i
O=C(NC(c1ccc(F)cc1)c1ccc2ccccc2n1)C1CCN(Cc2ccc3ccccc3n2)CC1 (configuration not stated),13µM*,x,x,-23%,-47%,u
COc1ccc2sc(NC(=O)c3ccco3)nc2c1,-6%,u,10µM*,-36%,-41%,i
COc1ccc(NC(=O)c2nn(C)c3c2CSc2ccc(C)cc2-3)cc1OC,-27%,x,x,-34%,11µM*,i
COC(=O)c1nn(-c2ccc(OC)cc2)c(=O)cc1O,4%,-10%,4%,8%,8%,i
COc1cc2c(C=O)c3c4c(cc(OC)c(OC)c4c2cc1OC)CCN3C,x,-12%,-29%,x,x,x
Cc1ccc(C(=O)NCCOc2ccc(Cl)cc2)cc1,0%,u,u,9%,-8%,i
CC(C)C[C@H]1CNC(=S)N1C[C@H]1CCCN1C[C@H](Cc1ccc(O)cc1)N1C[C@H](Cc2ccccc2)N(CCc2ccccc2)C1=S,u,x,x,-12%,-2%,u
Cc1[nH]c2ccccc2c1/C=C/c1ccnc2ccccc12,13µM*,x,x,x,-110%,x
COc1ccccc1NC(=O)C1CCC(CNS(=O)(=O)c2ccc3c(c2)CC(C)N3C(C)=O)CC1 (configuration not stated),u,x,x,x,-36%,x
OC1CCC(Nc2ncc3nc(Nc4c(F)cc(F)cc4F)n([C@@H]4CCOC4)c3n2)CC1 (some centres not stated),x,x,x,-13%,x,x
O=S1(=O)N=C(N/N=C/c2cccs2)c2ccccc21,u,0.5µM*,0.89µM*,-16%,-26%,u
O=C(O)c1cccc(NS(=O)(=O)c2ccc3c(c2)C(=O)c2ccccc2C3=O)c1,1%,-8%,19%,x,11%,i
CN(C)S(=O)(=O)c1ccc(C(=O)Nc2nc(-c3cc4ccccc4o3)cs2)cc1,u,6.3µM*,u,-27%,-42%,i
CC(C)C(=O)Nc1ccccc1-c1nc2ccccc2[nH]c1=O,1%,x,x,x,3%,i
CC(C)(C)C1CCC2(CC1)C(Nc1cccc(C(F)(F)F)c1)=NC(=S)N2CC#N (configuration not stated),u,13µM*,18µM*,-3%,3%,i
CCCCn1c(=O)n(-c2ccc(Br)cc2F)c(=O)c2c3c(sc21)CN(C(C)=O)CC3,-27%,x,x,-29%,-25%,u
N=c1sccn1CC(=O)Nc1cccc(S(=O)(=O)N2CCCCCC2)c1,-2%,-1%,10%,x,1%,16µM*
CCCCN(C(=O)C1CC(=O)N(Cc2ccc(C)cc2)C1)c1c(N)n(CC(C)C)c(=O)[nH]c1=O (configuration not stated),-13%,5%,-7%,3%,-23%,i
O=C(Nc1cccc(-c2cccc(Cl)c2)c1)C1CCN(Cc2ccc(CO)o2)CC1,u,-14%,-25%,-38%,-56%,i
CCn1c2ccccc2c2cc(/C=C(/C#N)C(N)=S)ccc21,4µM*,x,x,3.5µM*,-57%,u
Cc1cccc(C)c1N=C1C(=O)Nc2ccccc21,0%,18µM*,u,2%,3%,i
Cc1cc(C)cc(NC(=S)Nc2cccc3cnccc23)c1,12%,u,13µM*,-19%,1%,i
CCOc1ccc2nc(N3CCCC(C(=O)NCc4ccc(OC)cc4)C3)sc2c1 (configuration not stated),-13%,x,x,x,-41%,x
SMILES,TGFb inhibitor,VP16 counter,RORgamma inh,ATXN2 expr inh,HepG2 tox,S2 tox
CC(C)COc1cccc(-c2cc(C(=O)Nc3ccon3)c3ccccc3n2)c1,-21%,28µM*,u,-13%,3%,i
CN(CCO)C(=O)c1cn(C2CCN(Cc3cccc4ccccc34)CC2)nn1,x,x,x,x,x,i
CCCn1nc(C(=O)Nc2cccc(S(=O)(=O)N3CCOCC3)c2)c2ccccc2c1=O,4%,x,x,x,-17%,i
CN(C(=O)CSc1cn(CC(=O)N2CCCCC2)c2ccccc12)c1ccccc1,u,x,x,x,-18%,x
O=C(Nc1ccc(Cl)c(C(F)(F)F)c1)c1ccncc1,0%,22%,-3%,-25%,-15%,i
O=C(N/N=C/c1cccs1)c1ccc2c(c1)OCO2,-7%,u,14µM*,-15%,-4%,i
CC(/C=C/C=C/c1ccccc1)=N/NC(=O)C(O)c1ccccc1 (configuration not stated),3%,-10%,-41%,19%,-7%,i
CCN(CC)S(=O)(=O)c1ccc(-c2cn3ccccc3n2)cc1,-11%,x,x,x,-10%,i
O=C(NNC(=S)Nc1ccccc1)C1CC1,-1%,0%,u,-1%,0%,i
Cc1cc(C)cc(Cn2c3ccc(NC(=O)NCc4ccc(F)cc4)cc3c(=O)n2C)c1,1%,x,x,2%,1%,i
CCCCN1C(=S)NC[C@@H]1c1ccccc1,u,13µM*,2.8µM*,-5%,-26%,i
Clc1cccc(-c2nc3ccc(Cl)cn3c2Cc2ccccc2)c1,u,x,x,-1%,-36%,u
O=CN/C=C/c1cc(O)ccc1O,-6%,16µM*,11µM*,u,0%,x
CN(C)CCCCCCNc1nccc(N2CCN(C)CC2)n1,3%,x,x,x,-38%,x
CCS(=O)(=O)c1ncc(Cl)c(C(=O)Nc2ccc(C)cc2)n1,u,2µM*,5µM*,u,-98%,x
O=C(NC(=S)N1CCCCC1)c1csc([N+](=O)[O-])c1,u,1.1µM*,0.35µM*,29%,-48%,i
COC(=O)c1sccc1NC(=S)Nc1ccccc1,10%,u,16µM*,-1%,12%,i
CCN(CC)c1ccc2c(Cl)c(Br)c(=O)oc2c1,u,4µM*,u,u,-53%,x
CN(CC(=O)Nc1ccc2c(c1)OCCO2)Cc1nc2ccccc2c(=O)[nH]1,3%,x,x,10%,-3%,i
